We go through 19 molecules from PubChem BioAssay (EPA / NIEHS).

What is called AC50 is the concentration giving half of the maximal activity seen.

Test [1] in a line: BSK_BT_PBMCCytotoxicity: PBMC Cytotoxicity Assessment in the BioMAP Diversity Plus: BT Assay (AID 2284225).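 Note: PBMC viability measured by Alamar Blue dye reduction fluorescence.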 Particulars: primary human B cells with PBMC. In short, it runs like this: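 PBMC (75,000/well) pretreated with compound 1 h, then activated with SEB and TSST-1 (20 ng/mL each final), incubated 90 h; Alamar Blue added 6 h, fluorescence read at 546/580 nm. Fitted relative to DMSO.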

Read-out in test [2]: Secreted IgG (sIgG), gene 3500
Kind of test: BSK_BT_sIgG: BioMAP Diversity Plus: BT Assay for Secreted IgG (sIgG) Biomarker Activity (AID 2284226). The note with it: primary human B cells with PBMC. In short, it runs like this: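 Human B cell plus PBMC co-culture; secreted IgG measured by ELISA 24 h after chemical dosing. Response fitted in positive direction relative to DMSO baseline.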

Test [3] in a line: BSK_BT_Bcell_Proliferation: Viability Assessment in the BioMAP Diversity Plus: BT Assay for B cell Proliferation (AID 2284227). Particulars: primary human B cells with PBMC. In short, it runs like this:
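Using a human primary B cell–PBMC co-culture, the assay measures total protein by sulforhodamine B absorbance as a gauge of proliferation after 72 h. Analysis followed the positive fitting direction with DMSO as baseline.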

Read-out in test [4]: Interleukin 6 (IL6), IL6 (gene 3569)
Kind of test: BSK_BT_xIL6: BioMAP Diversity Plus: BT Assay for Interleukin 6 (IL6) Biomarker Activity (AID 2284228). The note with it: primary human B cells with PBMC. In short, it runs like this:
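Chemical added to human B cell/PBMC co-culture → 24 h → supernatant IL-6 by Luminex xMAP → fit vs DMSO baseline, upward direction.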

Read-out in test [5]: Interleukin 17A (IL17A), IL17A (gene 3605)
Put plainly: BSK_BT_xIL17A: BioMAP Diversity Plus: BT Assay for Interleukin 17A (IL17A) Biomarker Activity (AID 2284229). Particulars: primary human B cells with PBMC. In short, it runs like this: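 Chemicals were added to a human B cell and PBMC co-culture. After 24 h, secreted IL-17A was measured with Luminex xMAP. Curves were fitted in the positive direction, with DMSO wells as baseline.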

Read-out in test [6]: Tumor necrosis factor (Homo sapiens) (UniProt P01375)
Put plainly: BSK_BT_xTNFa: BioMAP Diversity Plus: BT Assay for Tumor necrosis factor alpha (TNF-alpha) Biomarker Activity (AID 2284230). Particulars: primary human B cells with PBMC. In short, it runs like this:
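Endpoint derived in the positive direction versus DMSO vehicle. Cells: B cells together with PBMC, exposed 24 h before TNF-alpha in the medium was read on the Luminex xMAP platform.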

Test [7] is described as follows: TAMU_PeakParms_SingleDonor1434_Chronotropy: Texas A&M University (TAMU) 1.5-hr Human Induced Pluripotent Stem Cell (iPSC)-derived Cardiomyocytes Calcium (Ca+2) Flux Assay for Cardiotoxicity: Chronotropy (changes in peak frequency) (AID 2284217). Particulars: actives raise or lower the signal. In short, it runs like this:
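Using fluorescent Ca2+ flux, average beats per second are measured in human iPSC-derived cardiomyocytes treated 90 min (0.5% DMSO vehicle, 0.2–100 uM). Non-beating data points are removed; activity is modeled in both directions relative to DMSO controls.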

Test [8] can be described thus: IUF_NPC1b_proliferation_BrdU_72hr: Leibniz Research Institute for Environmental Medicine (IUF) 72-hour Neural Progenitor Cell Bromodeoxyuridine (BrdU) Proliferation Assay (NPC1b) (AID 2284207). In short, it runs like this: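 hNPC spheres (primary, GW 16-19 fetal cortex), single sphere/well, EGF+FGF medium; 72 h compound, no renewal; BrdU pulse last 16 h; luminescent ELISA; activity vs DMSO baseline; growth-factor withdrawal as positive control.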

The nature of test [9]: IUF_NPC1a_proliferation_area_72hr: Leibniz Research Institute for Environmental Medicine (IUF) 72-hour Neural Progenitor Cell Proliferation Area Assay (NPC1a) (AID 2284208). In short, it runs like this: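 Proliferation is scored as sphere area gain in primary human fetal neural progenitors treated for 72 h in EGF/FGF-containing medium. Viability, LDH and BrdU readouts come from the same wells.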

A short description of test [10]: IUF_NPC1_viability_72hr: Viability Assessment at 72 hours in the Leibniz Research Institute for Environmental Medicine (IUF) Neural Progenitor Cell Proliferation Assay (NPC1) (AID 2284209). In short, it runs like this:
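Single spheres (0.25-0.35 mm) of human fetal cortex-derived neural progenitor cells were grown in proliferation medium with EGF and FGF at 37C and 5% CO2. They were exposed for 72 h without renewal, and viability was read by alamar blue resorufin fluorescence.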

A short description of test [11]: CCTE_Mundy_HCI_Cortical_Synap_Neur_Matur_NeuriteSpotCountPerNeuriteLength: CCTE's Synaptogenesis and Neurite Maturation Assay in rat cortical cells for Neurite Spot Count per Neurite Length, Mundy Lab (AID 2284210). In short, it runs like this: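 Rat primary cortical cultures, glia arrested with AraC at DIV 5, were dosed with media change at DIV 7 and fixed at DIV 12. Synaptophysin puncta per MAP2-labelled neurite length were quantified by high-content imaging versus DMSO.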

Test [12] is described as follows: CCTE_Mundy_HCI_Cortical_Synap_Neur_Matur_BPCount: CCTE's Synaptogenesis and Neurite Maturation Assay in rat cortical cells for Branch Point Count, Mundy Lab (AID 2284211). In short, it runs like this:
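Rat primary cortical cultures, AraC added DIV 5; chemicals dosed DIV 7 through DIV 12. Fixed cells stained for MAP2, synaptophysin and Hoechst; neurite branch points counted by automated high-content imaging, fitted relative to DMSO.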

Test [13] is described as follows: CCTE_Mundy_HCI_Cortical_NOG_NeuriteCount: CCTE's Neurite Outgrowth Assay in rat cortical cells for Neurite Count, Mundy Lab (AID 2284212).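 Note: cells fixed about two days after chemical exposure began.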 In short, it runs like this: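 Neurite number per cell from high-content imaging of betaIII-tubulin immunostaining, with Hoechst nuclear counterstain.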
Test [14] in a line: CCTE_Mundy_HCI_Cortical_NOG_NeuriteLength: CCTE's Neurite Outgrowth Assay in rat cortical cells for Neurite Length, Mundy Lab (AID 2284213). In short, it runs like this:
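Neurite length was read by high-content imaging of βIII-tubulin-labelled neurites in rat primary cortical cultures. Activity was fitted relative to DMSO.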

Test [15] in a line: CCTE_Mundy_HCI_Cortical_Synap_Neur_Matur_NeuriteLength: CCTE's Synaptogenesis and Neurite Maturation Assay in rat cortical cells for Neurite Length, Mundy Lab (AID 2284214). In short, it runs like this: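 Rat primary cortical cultures, AraC added DIV 5, dosed DIV 7 through DIV 12 […]. Fixed, MAP2/synaptophysin immunostained with Hoechst; neurite length by high-content imaging, fitted in positive direction versus DMSO.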

The nature of test [16]: CCTE_Mundy_HCI_Cortical_Synap_Neur_Matur_NeuriteSpotCountPerNeuron: CCTE's Synaptogenesis and Neurite Maturation Assay in rat cortical cells for Neurite Spot Count per Neuron Count, Mundy Lab (AID 2284215). In short, it runs like this:
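Synapse density is scored as synaptophysin spots along neurites per neuron in fixed rat cortical neurons, measured at DIV 12 after chemical dosing at DIV 7. DMSO is the negative control and activity baseline.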

A short description of test [17]: CCTE_Mundy_HCI_Cortical_Synap_Neur_Matur_SynapseCount: CCTE's Synaptogenesis and Neurite Maturation Assay in rat cortical cells for Synapse Count, Mundy Lab (AID 2284218). In short, it runs like this: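 Rat primary cortical cultures, AraC at DIV 5, chemical dosing DIV 7 to DIV 12 (288.33 h). Fixed cells stained for MAP2, synaptophysin and Hoechst; synapses per neuron counted by high-content imaging, loss of signal versus DMSO.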

The nature of test [18]: CCTE_Mundy_HCI_Cortical_Synap_Neur_Matur_NeuriteCount: CCTE's Synaptogenesis and Neurite Maturation Assay in rat cortical cells for Neurite Count, Mundy Lab (AID 2284222).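 Note: exposure from day 7 to day 12 in vitro with readout at day 12.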 In short, it runs like this:
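In this multiplexed morphology readout, rat primary cortical neurons are fixed at DIV 12 following dosing at DIV 7 and stained for MAP2, synaptophysin and nuclei. High-content image analysis yields neurite count.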

The nature of test [19]: CCTE_Mundy_HCI_Cortical_Synap_Neur_Matur_CellBodySpotCount: CCTE's Synaptogenesis and Neurite Maturation Assay in rat cortical cells for Cell Body Spot Count, Mundy Lab (AID 2284223). In short, it runs like this: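 Synapse number at neuronal cell bodies was quantified as synaptophysin puncta per neuron in rat cortical cultures exposed from DIV 7 to DIV 12. Values were normalised to DMSO.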

Where “and” joins values, the source holds several entries; their conditions need not be identical. Equal entries are not always repeated. Where a structure was tested more than once in an assay, its records may differ in their call. Calls of active or inactive are those of the source. Rule for the calls: active = hit-call score of the fitted dose curve at least 0.9, where 1 is the maximum; inactive = score below 0.9.

Sequence of Tumor necrosis factor (Homo sapiens) (P01375 whole entry, looked up): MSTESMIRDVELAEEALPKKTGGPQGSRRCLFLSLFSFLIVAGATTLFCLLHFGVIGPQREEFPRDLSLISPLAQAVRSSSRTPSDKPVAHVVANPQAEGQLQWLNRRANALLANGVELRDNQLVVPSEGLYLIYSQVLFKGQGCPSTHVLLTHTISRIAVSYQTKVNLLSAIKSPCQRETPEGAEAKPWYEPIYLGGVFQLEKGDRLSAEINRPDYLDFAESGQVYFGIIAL

Turning to `CCCCCCCC1CCCC1=O` (centres undefined), the result in test [1], in [3], in [4], in test [5] and in test [6] was inactive. Also, in [2], the AC50 was 2.5 µM (active).

As for `c1ccc2c(c1)-c1ccc3ccc4cccc5cc-2c1c3c45`, the result in test [1], in test [2], in test [5] and in [6] was inactive. For the same molecule, the AC50 in test [3] is 1.98 µM (active); in [4] it was 0.0398 µM (active).

For the molecule `O=C1OC2(c3ccc(O)cc3Oc3cc(O)ccc32)c2ccccc21`, the result in [1], in test [3], in [4], in [5] and in test [6] was inactive. Moreover, in test [2], the AC50 is 35.5 µM (active).

Turning to `CCOC(=O)CCCCCCCCC(=O)OCC`, the outcome in [1], in test [2], in test [3], in test [4], in test [5] and in test [6] was inactive.

For the molecule `CC(=O)CCC=C(C)CCC=C(C)C`, the outcome in test [1], in test [4], in [5] and in test [6] was inactive. For the same molecule, the concentration at half-maximal activity (AC50) is 20 µM (active) in [2] and 31.7 µM (active) in test [3].

On to `CC=CC(=O)C1=C(C)C=CCC1(C)C`, for which the result in test [1], in test [2], in [3], in test [4], in [5] and in test [6] was inactive.

For the molecule `C=CC(=O)OCC(CO)(COC(=O)C=C)COC(=O)C=C`, the AC50 in [1] is 1.7 µM (active); in test [2] it was 0.709 µM (active); in test [3], 1.19 µM (active); in test [4], 0.994 µM (active); in [5] it was 1.09 µM (active); in [6], 1.88 µM (active).

For `CC(=O)OCC=C(C)CCC=C(C)CCC=C(C)C`, the AC50 in test [1] is 33.2 µM (active); in test [2], 20 µM (active); in test [3] it was 37.9 µM (active); in [4] it was 30.7 µM (active); in test [5] it was 20 µM (active); in test [6], 36.5 µM (active).

As for `O=C(O)C(F)(F)C(F)(F)C(F)(F)C(F)(F)C(F)(F)C(F)(F)C(F)(F)C(F)F`, the half-maximal activity concentration (AC50) was 19.8 µM (active) in test [1]; 21 µM (active) and 22.2 µM (active) in test [3]. The result in test [1], in [2], in test [4], in [5] and in test [6] was inactive.

`CC1=CC(C)C(C=O)C(C)C1` (centres undefined) (tested in a mixture with another compound): the outcome in test [1], in [2], in test [3], in test [4], in test [5] and in [6] was inactive.

Take `C=C(C)C(=O)OCCC(F)(F)C(F)(F)C(F)(F)C(F)(F)C(F)(F)C(F)(F)C(F)(F)C(F)(F)F`: the result in [1], in test [2], in test [3], in test [4], in [5] and in test [6] was inactive.

As for `c1ccc(Sc2ccccc2)cc1`, the result in [1], in test [2], in test [3], in [4], in [5] and in [6] was inactive.

With `CC/C(=C(\c1ccccc1)c1ccc(OCCN(C)C)cc1)c1ccccc1`, the result in test [7] was inactive.

Consider `c1ccc2scnc2c1`, for which the half-maximal activity concentration (AC50) in test [8] was 10 µM (active). The molecule was classed as inactive in [9], in [10], in [11], in test [12], in [13] and in [14]. Also, the outcome in test [15], in test [16], in test [17], in test [18] and in [19] was inactive.

Regarding `CCCCCCCCCCCCS`, the outcome in test [1], in test [2], in test [3], in test [4], in [5] and in test [6] was inactive.

For `CC(C)(C)c1cccc(O)c1`, the result in test [1], in test [2], in [3], in [4], in [5] and in test [6] was inactive.

For the molecule `OCC(F)(OC(F)(F)C(F)(OC(F)(F)C(F)(F)C(F)(F)F)C(F)(F)F)C(F)(F)F` (centres undefined), the AC50 in [1] was 2.62 µM (active) and 5.68 µM (active); in test [2] it was 5.29 µM (active); in test [3], 3.33 µM (active); in test [6] it was 4.92 µM (active). The outcome in [2], in test [3], in test [4], in test [5] and in test [6] was inactive.

In the case of `NC(=O)c1c(Cl)cccc1Cl`, the result in [1], in test [2], in test [3], in [4], in [5] and in [6] was inactive.

On to `CCCCCCCCCC(=O)OCC`, for which the outcome in [1], in test [2], in [3], in test [4], in test [5] and in [6] was inactive.
